Laboratory results as given in PubChem BioAssay (NCATS).
Values without a mark were called inactive. Inconclusive results are not listed. Entries that show only a call come without a potency. Activity calls are given as the source filed them. The call rests on the fitted dose curve; in most records, active means well fitted curve in the direction sought with a large enough effect; inconclusive means small, poorly fitted or top-dose-only effect, or another doubt; inactive means no such curve, though single readings can be large; an effect the other way counts as inactive or inconclusive.

How the values were obtained:
[1] = molecular target: Glutathione peroxidase 1 (Homo sapiens) (UniProt P07203); experiment: Primary qHTS Assay for Inhibitors of Recombinant Selenoprotein Glutathione Peroxidase 1 (GPX1) (AID 1845191); further: nearly all actives have a fitted effect of over 65% in size
Chain of Glutathione peroxidase 1 (Homo sapiens) (P07203 whole entry, looked up): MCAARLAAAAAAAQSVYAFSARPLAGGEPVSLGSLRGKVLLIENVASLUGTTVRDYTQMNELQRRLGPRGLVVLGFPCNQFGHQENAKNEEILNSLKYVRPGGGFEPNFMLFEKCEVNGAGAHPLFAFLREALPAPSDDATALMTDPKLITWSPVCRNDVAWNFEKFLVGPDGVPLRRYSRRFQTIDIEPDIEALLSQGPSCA
How it was run: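 NADPH consumption tracked by fluorescence at 340/450 nm between t=0 and t=15 min, room temperature. Final mix: 10 nM GPX1, 100 nM glutathione reductase, 1 mM GSH, 0.5 mM NADPH, 0.5 mM cumene hydroperoxide, 0.01% BSA; 30 min compound–enzyme preincubation.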

[2] = molecular target: Phospholipid hydroperoxide glutathione peroxidase GPX4 (Homo sapiens) (UniProt P36969); experiment: Primary qHTS Assay for Inhibitors of Recombinant Selenoprotein Glutathione Peroxidase 4 (GPX4) (AID 1845192); further: nearly all actives have a fitted effect of over 65% in size
Chain of Phospholipid hydroperoxide glutathione peroxidase GPX4 (Homo sapiens) (P36969 whole entry, looked up): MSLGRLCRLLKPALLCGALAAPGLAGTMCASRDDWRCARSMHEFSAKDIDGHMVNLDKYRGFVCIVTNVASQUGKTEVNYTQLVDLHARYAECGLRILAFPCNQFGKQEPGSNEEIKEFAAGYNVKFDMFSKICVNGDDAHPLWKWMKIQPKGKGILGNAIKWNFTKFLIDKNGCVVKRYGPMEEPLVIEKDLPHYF
How it was run: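 NADPH consumption followed by fluorescence at 340/450 nm, t=0 and after 15 min at room temperature. Reaction started with cumene hydroperoxide (0.5 mM final) after 30 min compound–GPX4 preincubation; final 200 nM GPX4, 100 nM GR, 1 mM GSH, 0.5 mM NADPH.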

[3] = molecular target: Luciferin 4-monooxygenase (Photinus pyralis) (UniProt P08659); experiment: Primary firefly luciferase (FLuc) qHTS assay for identification of artifact compounds. (AID 1845220); further: nearly all actives have a fitted effect of over 60% in size
How it was run: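 FLuc 10 nM; luciferin 10 uM; ATP 10 uM; Tris-acetate pH 7.6, Mg-acetate 10 mM; 15 min RT preincubation; 5 min reaction; luminescence.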

[4] = Primary fluorescence-based thiol-reactive (MSTI) qHTS assay for identification of artifact compounds. (AID 1845221); further: nearly all actives have a fitted effect of over 65% in size; further: potency means the concentration at half of the fitted maximal effect
How it was run: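 Compounds were incubated 1 h at room temperature in the dark with the MSTI probe (4 uM) in PBS pH 7.4, 2% DMSO. Signals were normalized between Acetyl-MSTI and MSTI.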

[5] = test system: Nanoluciferase (engineered Oplophorus gracilirostris luciferase); experiment: Primary Nanoluciferase (NLuc) qHTS assay for identification of artifact compounds. (AID 1845222);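 further: NLuc secreted into diluted conditioned medium of S16 cells; series mostly up to about 54 µM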
How it was run: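 NLuc from S16 cell medium (1:55) plus test compounds, 15 min, room temperature. Luminescence after Nano-Glo (1:100) addition, 5 min.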

[6] = Primary redox qHTS assay for identification of artifact compounds. (AID 1845223)
How it was run: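 Redox-cycling detection via DTT (250 uM final) oxidation coupled to Amplex Red (25 uM)/HRP (250 mU/mL) in HBSS. 15 min preincubation plus 30 min after DTT, room temperature. Ex/Em 525/598 nm; 4-parameter Hill fit against DMSO and 10 uM DA3003.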

SMILES	Potency [1]	Potency [2]	Potency [3]	Potency [4]	Potency [5]	Potency [6]
CC(C)CCCCC(=O)N[C@@H](CO)C(=O)N[C@@H](CC(C)C)C(=O)[C@@]1(CO)CO1	inactive	inactive	inactive	inactive	inactive	inactive
OC[C@H]1O[C@@H](OC/C=C/c2ccc(O)cc2)[C@H](O)[C@@H](O)[C@@H]1O	inactive	inactive	inactive	inactive	inactive	inactive
CC(C)(O)C(=O)N1CCN(c2ccc(C(F)(F)F)c(C3=C(c4c[nH]c5ccccc45)C(=O)NC3=O)c2)CC1	inactive	inactive	inactive	3360 nM (active)	inactive	inactive
C=C1C(=O)O[C@@H]2[C@H]1CC[C@H](C)C(CCC(=O)O)C2(C)O (some centres not stated)	inactive	inactive	inactive	inactive	inactive	inactive
O=C(Nc1ccccc1Cl)c1cnc2ccc(C3CCNCC3)cn12	inactive	inactive	inactive	inactive	inactive	inactive
C=C1C(=O)O[C@@H]2C3C(=C(C)[C@@H](O)[C@@H](OC(=O)/C(=C/C)COC(C)=O)[C@@H]12)C(=O)[C@H]1O[C@@]31C (some centres not stated)	inactive	inactive	inactive	inactive	inactive	inactive
C=C1C(=O)O[C@H]2C3=C(C)CCC[C@]3(C)C(=O)C[C@@H]12	inactive	inactive	inactive	inactive	inactive	inactive
COc1ccc(CN2CCN(C(=O)CCNC(=O)c3ccc(C(C)(C)C)cc3)CC2)cc1	inactive	inactive	inactive	inactive	inactive	inactive
O=C(NC[C@H]1CN(c2ccc(N3CCOCC3=O)cc2)C(=O)O1)c1ccc(Cl)s1	inactive	inactive	inactive	inactive	inactive	inactive
COc1ccc(C2=NC(c3ccc(Cl)cc3)C(c3ccc(Cl)cc3)N2C(=O)N2CCNC(=O)C2)c(OC(C)C)c1 (configuration not stated)	inactive	inactive	inactive	inactive	inactive	inactive
C=C1CCN([C@H](C)[C@](O)(Cn2cncn2)c2ccc(F)cc2F)CC1	inactive	inactive	inactive	inactive	inactive	inactive
C/C=C(\C)C(=O)O[C@H]1C[C@](C)(O)[C@H]2CC=C(C)[C@H]2[C@@H]2OC(=O)[C@H](C)[C@H]21	inactive	inactive	inactive	inactive	inactive	inactive
Cc1nc(C(=O)N2CCC[C@H]2Cc2nnc(-c3ccccc3)o2)c(-c2ccccc2F)s1	inactive	inactive	inactive	inactive	inactive	inactive
CN(C)CC#CCCC(=O)C(O)(c1ccccc1)C1CCC1 (configuration not stated)	inactive	inactive	inactive	inactive	inactive	inactive
COc1ccc(CCO[C@@H]2O[C@H](CO[C@H]3OC[C@](O)(CO)[C@H]3O)[C@@H](OC(=O)/C=C/c3ccc(O)c(O)c3)[C@H](O[C@@H]3O[C@@H](C)[C@H](O)[C@@H](O)[C@H]3O)[C@H]2O)cc1OC	inactive	inactive	inactive	1580 nM (active)	inactive	inactive
O=C1C(Cc2ccc(O)cc2)N2C(=O)CCN(C(=O)NCc3ccccc3)C2CN1Cc1cccc2ccccc12 (configuration not stated)	inactive	inactive	inactive	inactive	inactive	inactive
CC(C)(N)c1ncc(-c2ccc(OC(F)(F)F)cc2)[nH]1	inactive	inactive	inactive	inactive	inactive	inactive
O=C(NC1CCC1)c1ccc(C#Cc2cccc(F)c2)nc1	inactive	inactive	inactive	inactive	inactive	inactive
COc1cccc(-c2cn(-c3ccc(CCN4CCC(O)CC4)cc3)c3ncnc(N)c23)c1	inactive	inactive	inactive	inactive	inactive	inactive
C/C=C(/C=C(C)/C=C/C=C/C=C(\C)C(=O)C12OC1C(O)(CCO)NC2=O)C(=O)OC (configuration not stated)	inactive	inactive	inactive	inactive	inactive	inactive
Cc1nc2c(C(F)(F)F)cccc2nc1-c1ccc(-c2cccc(S(C)(=O)=O)c2)cc1	inactive	inactive	inactive	inactive	inactive	inactive
O=C(NC1(c2ccccc2)CC1)c1c(CN2CCC(N3CCCCC3)CC2)c(-c2cccc(C(F)(F)F)c2)nc2cc(Br)ccc12	inactive	inactive	inactive	inactive	inactive	inactive
